Compound activity from PubChem.
Compounds with a hit are over-represented: about 6.5% of the library has one in this group of screens.
LASV entry inh: Lassa virus entry inhibition; 300,000 tested, 1.2% active; Potency, µM (doses to about 37.9 µM), inactives show at the highest dose activity change, negative = inhibition, actives largely listed as inhibitors; Lassa virus pseudotype entry inhibition, cell reporter; calls by dose curve; tested in HEK293 cells; note: potency is the fitted concentration of half-maximal effect; nearly all actives have a fitted effect of over 50% in size
Vaccinia Venus: inhibitors of vaccinia virus (Venus reporter). Vaccinia virus Venus reporter expression, fluorescence. Potency, µM (series often up to 36.5 µM), without a hit: at the highest dose activity change, negative = inhibition, actives largely listed as inhibitors. 330,000 tested, 0.46% active. AID 720580; calls by dose curve; tested in A549 cells; note: potency is the fitted concentration of half-maximal effect; nearly all actives have a fitted effect of over 30% in size
HCMV antiviral: human cytomegalovirus inhibition; 410,000 tested, 4.5% active; activity change, negative = inhibition, % at 57.5 µM; HFF cells, HCMV-luciferase reporter, 72 h; active compounds read low; in the data active = activity change below about -60%; inconclusive = no clear call, values can overlap the other calls; inactive = above about -39%
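Screen run at 2 compound doses on HFFs infected with reporter HCMV, MOI 1 PFU/cell. Luciferase activity from cell lysates at 72 h post infection gave inhibition relative to buffer-only and Salinomycin wells.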
FMDV antiviral: blocks foot and mouth disease virus. Potency, µM (titrated, usually from 57.9 µM), without a hit: top-dose activity change, negative = inhibition, hits mostly inhibitors. 410,000 tested, 1.2% active. FMDV antiviral cell-based qHTS; calls by dose curve; tested in HEK293T cells; note: read-out not given here; potency is the fitted concentration of half-maximal effect; nearly all actives have a fitted effect of over 45% in size
MARV entry inh: inhibitors of Marburg virus binding or cell entry; AID 540276; Potency, µM (titrated, usually from 37.8 µM), for the others: at the highest dose activity change, negative = inhibition, usual class: inhibitors; 300,000 tested, 1.8% active; Marburg virus pseudotyped entry inhibition, cell reporter; calls by dose curve; tested in HEK293 cells; note: potency is the fitted concentration of half-maximal effect
Vaccinia mCherry: inhibitors of vaccinia virus infection (mCherry reporter signal); Vaccinia virus mCherry reporter infection, fluorescence; Potency, µM (highest dose often 36.5 µM), without a hit: at the highest dose activity change, negative = inhibition, hits mostly inhibitors; 310,000 tested, 0.63% active; AID 720579; calls by dose curve; tested in A549 cells; note: potency is the fitted concentration of half-maximal effect; nearly all actives have a fitted effect of over 35% in size
The depositor's hits bear a star; i = inactive; ? = inconclusive; / = no result shown; + = active, no number; [ ] = remark or other dose. % is set by controls: 0 for no effect and ±100 for the full control effect.

SMILES	LASV entry inh	Vaccinia Venus	HCMV antiviral	FMDV antiviral	MARV entry inh	Vaccinia mCherry
O=C(CSc1n[nH]c(-c2ccncc2)n1)Nc1ccc(F)cc1	9%	-2%	3	-8%	-6%	-5%
S=C(NCCc1ccccc1)NC1CCC(NC(=S)NCCc2ccccc2)CC1 (stereo not given)	?	1%	?	-3%	9%[46.1 µM]	-5%
O=S(=O)(c1ccccc1)N1[C@@H]2CC[C@@H](C2)[C@H]1c1nc2c(OCC3CCOCC3)cccc2[nH]1	/	/	1	/	/	/
CC(=NNC(=S)N(Cc1ccccn1)Cc1ccccn1)c1cnccn1	2.8µM*	3.5µM*	-98*	-6%	?	1.4µM*
COc1ccc(-c2ccc(C#N)c(SCC(=O)Nc3sc4c(c3C#N)CCC4)n2)cc1OC	15µM*	/	-88*	1%	?	/
O=C(Nc1ccc(-c2csc(Nc3ccccc3)n2)cc1)c1cccc(C(F)(F)F)c1	/	?	-81*	?	/	?
O=C(Oc1c(Cl)cc(Cl)c2cccnc12)c1cccs1	?	?	?	-20%	?	?
CC(C)c1ccc(N(C(=O)c2snc(C(N)=O)c2N)C(C(=O)NCC2CCCO2)c2ccc(N(C)C)cc2)cc1 (stereo not given)	?	?	-86*	18µM*	?	?
Cc1cc(/C=c2/sc3nc4ccccc4n3c2=O)c(C)n1-c1ccccn1	0.21µM*	/	-101*	0.032µM*	?	/
CN(C)c1ncc2nc(-c3ccc(Cl)cc3)c(=O)n(-c3ccccc3)c2n1	/	/	/	-3%	/	/
COC(=O)c1c(-c2cccs2)csc1NC(=O)COc1ccc(C(C)(C)C)cc1	2%[46.1 µM]	-8%	-13	-22%	5%[46.1 µM]	-4%
CCN(CC)CCOC(=O)c1ccc(NC(=O)COc2cc(=O)n(CC)c3ccccc23)cc1	-1%	/	-101*	5%	?	/
CCN(CC)c1nc(Nc2ccc(Cl)cc2)nc(OCC#N)n1	-4%	?	-68*	?	?	/
Cc1ccc(Oc2cc([N+](=O)[O-])cc3c2C(=O)Nc2ccccc2O3)cc1	?	-9%	-78*	?	?	?
Cc1nc2ccccc2n1CCc1nc2c3ccccc3nc(SCC(=O)NCc3ccco3)n2n1	?	/	-62*	?	10µM*	/
CC(=O)c1ccc2cccc3c2c1N=CN3C	-1%	-8%	-63*	/	5%	-15%
CCc1cc2c(=O)[nH]c(-c3ccccn3)nc2s1	5.6µM*	?	-101*	?	6.3µM*	2.8µM*
Cc1nc2ccc3nc(NC(=O)c4ccc5c(c4)OCCO5)sc3c2s1	?	-4%	-106*	18%	14%	-4%
O=C(Nc1cccc(F)c1)C1CCN(c2nc3ccccc3[nH]2)CC1	8%[46.1 µM]	-2%	+	-11%	/	i
Cc1ccc(S(=O)(=O)N(C)c2ccc(C(=O)Nc3ccccn3)cc2)cc1	-10%	-10%	-1	?	13%	-4%
CCOC(=O)c1ccc(-[n+]2c(-c3ccccc3)cc(-c3ccccc3)cc2-c2ccccc2)cc1	/	?	/	-20%	/	i
Cc1cccn2c(=O)c3cc(C(=O)NC4CCCC4)c(=N)n(CC4CCCO4)c3nc12 (stereo not given)	17%	-5%	-38	-7%	-1%[46.1 µM]	-8%
CN(C)c1ccc(C=c2c3ccccc3n3c2cc(-c2ccccc2)[n+]3C)cc1	2.8µM*	252%	-99*	16µM*	2.8µM*	87%
CC1(C)CC(=O)C2=C(C1)N1C(=C(C#N)C2c2ccc(Cl)cc2)N=C(N)c2ccccc21 (stereo not given)	?	-27%	-93*	?	?	?
O=C(Oc1ccc(C(=S)N2CCOCC2)cc1)c1ccc(Br)cc1	-15%	-13%	-60*	-3%	8%	-22%
SMILES	LASV entry inh	Vaccinia Venus	HCMV antiviral	FMDV antiviral	MARV entry inh	Vaccinia mCherry
Cc1ccc(NC(=O)c2ccc(NCc3ccc(F)cc3)nc2)cc1	8%	1%	-105*	5%	21%[46.1 µM]	-19%
Cc1ccc2nc(-c3ccccn3)[nH]c2c1	6.3µM*	-7%	7	-39%	?	-11%
Cc1cc(C)cc(NC(=O)CCN2C(=O)c3ccccc3S2(=O)=O)c1	/	-7%	8	-5%	/	i
Cc1cc(C(=O)NNC(=O)CCCOc2ccccc2)c(C)o1	1%	4%	-2	13%	-20%[46.1 µM]	-14%
C[C@]12c3[nH]c4ccc(Cl)cc4c3CCN1C(=O)[C@@H](CC(=O)NCc1cccc(C(F)(F)F)c1)C[C@@H]2C(=O)N1CCCCC1	/	?	-104*	?	/	?
CN(C)c1ncnc2ccc(-c3cccc(NS(C)(=O)=O)c3)cc12	/	/	/	-22%	/	/
O=C(CCS(=O)(=O)c1nc(-c2cccs2)cc(C(F)(F)F)n1)Nc1cc(Br)ccc1O	?	-10%[7.34 µM]	-100*	14µM*	?	-14%[7.34 µM]
CN(C)CCOC1(Cc2ccc(F)cc2)CCC(C(C)(C)C)CC1 (stereo not given)	?	?	?	-28%	11µM*	-13%
O=C(/C=C/c1ccco1)NC(=S)Nc1cccc(-c2nc3ccccc3s2)c1	-21%	?	57	-6%	3.5µM*	-23%
CC(=O)c1cccc(NC2c3ccccc3C(=O)N2Cc2ccco2)c1 (stereo not given)	/	0%[7.34 µM]	188	?	/	i[7.34 µM]
CC(O)(c1ccncc1)c1nc(-c2cccc(C(F)(F)F)c2)cs1 (stereo not given)	/	-27%	-69*	?	/	-3%
CC(=O)c1c(C)n(CCc2ccc(Cl)cc2)c2ccc(O)cc12	-5%	-9%	-38	-14%	-8%	-16%
CCCCN(C)CC(O)Cn1cc(/C=C/C(=O)c2ccc(Br)cc2)c2ccccc21 (stereo not given)	?	-18%	-107*	-19%	?	-5%
CCS(=O)(=O)c1nc(S(=O)(=O)c2ccc(C)cc2)c(N2CCN(CCO)CC2)s1	/	-5%[7.34 µM]	-33	-6%	/	-3%[7.34 µM]
CCCc1nccn1S(=O)(=O)c1cc(Br)ccc1OC	13%[46.1 µM]	-9%	3	2%	/	0%
CCOC(=O)c1c(CSc2ccccc2)n(C)c2cc(Br)c(OCC(O)CNC(CO)(CO)CO)cc12 (stereo not given)	?	?	-63*	-15%	?	-25%
Cc1ccc(NC2=C/C(=N/S(=O)(=O)c3cccs3)c3ccccc3C2=O)cc1C	4%	-12%	62	-18%	-7%	i
CCCn1cc(S(=O)(=O)c2ccccc2)c(=O)c2cc(F)c(N3CCCCCC3)cc21	?	?	?	0%	/	-28%
O=C1C(c2nnnn2-c2ccc(F)cc2)N(C2CC2)C(=O)N1c1ccccc1 (stereo not given)	/	/	-6	/	/	/
